One test addresses FGA. Description: pooled miR-30 sensor sort-seq; sequence = guide strand. Particulars: shRNA.
With TAAAATTCAGTGATCCATCCAT, the sensor-assay potency score (higher = more potent) is 0.455.

TGTAGTTCCAGTCTTCATCAGA: the sensor-assay potency score (higher = more potent) is -0.66.

For the sequence TTGACTTCATCAATCAACCCTT, the sensor-assay potency score (higher = more potent) was -0.0172.

Take TTGTAGAGAATCTCAACTGCTT: the sensor-assay potency score (higher = more potent) was determined as 0.304.

Consider TTAGGTTGTAGAGAATCTCAAC, for which the sensor-assay potency score (higher = more potent) was -0.726.

The target in a further test is FGF1. Described as above. The settings on record: shRNA.
For the sequence TTCTCTGCATGCTTCTTGGATA, the sensor-assay potency score (higher = more potent) was -0.722.

For TTCTTGGATATATAGGTGTTGT, the sensor-assay potency score (higher = more potent) was -1.22.

In the case of TTTGGTGTCTGTGAGCCGTATA, the sensor-assay potency score (higher = more potent) is -0.694.

Take TCATTTGGTGTCTGTGAGCCGT: the sensor-assay potency score (higher = more potent) is -0.0568.

Turning to TTTCCAGGAACAAACATTCCTC, the sensor-assay potency score (higher = more potent) is -0.373.

Turning to TTTCTGGCCATAGTGAGTCCGA, the sensor-assay potency score (higher = more potent) was -0.918.

For the sequence TAATGGTTCTCCTCCAGCCTTT, the sensor-assay potency score (higher = more potent) is -0.798.

In the case of TTGCTTTCTGGCCATAGTGAGT, the sensor-assay potency score (higher = more potent) is -1.34.

TTTGCAGCTCCCATTCTTCTTG: the sensor-assay potency score (higher = more potent) was -0.462.

For TTCTTCTCTGCATGCTTCTTGG, the sensor-assay potency score (higher = more potent) was -0.847.

With TAGTGAGTCCGAGGACCGCGTT, the sensor-assay potency score (higher = more potent) was -1.55.

For the sequence TGAATGTGCTGGTCGCTCCTGT, the sensor-assay potency score (higher = more potent) is -0.0696.

On to TATATAGGTGTTGTAATGGTTC, for which the sensor-assay potency score (higher = more potent) is -0.522.

With TTGGGCTTCTTGTAATTCCCTG, the sensor-assay potency score (higher = more potent) is -0.211.

For AACAAGATTGCTTTCTGGCCAT, the sensor-assay potency score (higher = more potent) was -0.264.

Turning to AGGCAGATTAAACTTCTCGGTC, the sensor-assay potency score (higher = more potent) is -1.58.

As to TTGGATATATAGGTGTTGTAAT, the sensor-assay potency score (higher = more potent) is -0.998.

TCTGGCCATAGTGAGTCCGAGG: the sensor-assay potency score (higher = more potent) is -1.16.

The sequence TAAACTTCTCGGTCAGGGCTGT had a sensor-assay potency score (higher = more potent) of 0.184.

As for ATTTGGTGTCTGTGAGCCGTAT, the sensor-assay potency score (higher = more potent) is -0.909.

For TTGCAGCTCCCATTCTTCTTGA, the sensor-assay potency score (higher = more potent) is -1.07.

Take TTAAACTTCTCGGTCAGGGCTG: the sensor-assay potency score (higher = more potent) was -0.0976.

On to TTCCAGGAACAAACATTCCTCA, for which the sensor-assay potency score (higher = more potent) was -0.434.

In the case of TGGGCTTCTTGTAATTCCCTGG, the sensor-assay potency score (higher = more potent) was -0.134.

In a further test the target is FGF23. Described as above. The settings on record: shRNA.
AATGTTGCCTCTGAAATCCATG: the sensor-assay potency score (higher = more potent) was -1.53.

In turn, TTGGAACCTGCAGTTCTCCGGG displayed a sensor-assay potency score (higher = more potent) of 0.14.

Take TTCTTGTGGATCTGCAGGTGGT: the sensor-assay potency score (higher = more potent) was -1.08.

On to ATCCTCTGATCTGATCATCAGG, for which the sensor-assay potency score (higher = more potent) was -1.39.

On to TGGATCTGCAGGTGGTAGCTGT, for which the sensor-assay potency score (higher = more potent) is -0.923.

Consider TAATGGGTCACTGGCCATCGGG, for which the sensor-assay potency score (higher = more potent) is -1.63.

Turning to TTGCCTCTGAAATCCATGCAGA, the sensor-assay potency score (higher = more potent) is -1.09.

In the case of TGGAACCTGCAGTTCTCCGGGT, the sensor-assay potency score (higher = more potent) was -0.566.

Sequence TATCTTCTGCTCATCACACCTG gave a sensor-assay potency score (higher = more potent) of 0.064.

In the case of TCCATGCAGAGGTATCTTCTGC, the sensor-assay potency score (higher = more potent) was -1.48.

Take TTCTGCTCATCACACCTGTAAT: the sensor-assay potency score (higher = more potent) was -1.67.

The values above are taken from the OligoGym collection.
Note: reference of the scale not given here.
